# Results as given in PubChem BioAssay (EPA / NIEHS).
# Inconclusive results are not listed. Calls of active or inactive are those of the source. How the source made its calls, unless noted: active means hit-call score of the fitted dose curve at least 0.9, where 1 is the maximum; inconclusive means response in the unintended direction; inactive means score below 0.9.
# Columns and labels:
# [1] = read-out: Cytochrome P450 2C19 (Homo sapiens) (UniProt P33261); test: CLD_CYP2C19_48hr: CellzDirect (CLD) Gene Expression Assay for xenobiotic metabolism (CYP2C19) at 48 hours (AID 2283700);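 further: fitted upward so actives raise CYP2C19 mRNA above the 0.2% DMSO vehicle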
# Procedure, shortened: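 CYP2C19 mRNA induction read by chemiluminescent quantitative nuclease protection assay after 48 h, with fresh compound added daily for two days to cultured human liver hepatocytes. Activity fitted upward against 0.2% DMSO vehicle.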
# [2] = CLD_ACTIN_48hr: CellzDirect (CLD) Gene Expression Assay for Baseline Control (Actin) at 48 hours (AID 2283702)
# Procedure, shortened: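 Background-control actin mRNA read by qNPA chemiluminescence at 48 h. Human hepatocyte cultures from two donors received fresh multi-concentration chemical doses daily for two days; 0.2% DMSO served as vehicle baseline.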
# [3] = read-out: Broad substrate specificity ATP-binding cassette transporter ABCG2 (Homo sapiens) (UniProt Q9UNQ0); test: CLD_ABCG2_48hr: CellzDirect (CLD) Gene Expression Assay for ABC Transporter (ABCG2) at 48 hours (AID 2283704);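 on AC50: potency for induction of ABCG2 mRNA above the DMSO baseline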
# Procedure, shortened: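 ABCG2 transcript measured at 48 h by quantitative nuclease protection (chemiluminescent) and fitted for increase relative to 0.2% DMSO. Hepatocyte cultures from separate donors got fresh compound daily over two days; morphology annotated cytotoxicity.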
# [4] = read-out: organic anion transporter (SLCO1B1), SLCO1B1 (gene 10599); test: CLD_SLCO1B1_48hr: CellzDirect (CLD) Gene Expression Assay for organic anion transporter (SLCO1B1) at 48 hours (AID 2283707)
# Procedure, shortened: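 SLCO1B1 transcript quantified by qNPA with chemiluminescent readout after 48 h of once-daily chemical exposure. Cultured human primary hepatocytes came from two donors, with 0.2% DMSO vehicle; positive-direction fitting against DMSO, cytotoxicity flagged by morphology.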
# [5] = read-out: Cytochrome P450 2C9 (Homo sapiens) (UniProt P11712); test: CLD_CYP2C9_48hr: CellzDirect (CLD) Gene Expression Assay for xenobiotic metabolism (CYP2C9) at 48 hours (AID 2283701; active means hit-call score of the fitted dose curve at least 0.9, where 1 is the maximum; inactive means score below 0.9)
# Procedure, shortened: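 mRNA level measured by quantitative nuclease protection (S1 digestion, chemiluminescent detection) in lysates of human primary hepatocytes exposed 48 h with daily re-dosing. Induction fitted positively versus 0.2% DMSO; morphology-based cytotoxicity flagged yes/no.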
# [6] = read-out: alkyl and aryl transferase (GSTA2), GSTA2 (gene 2939); test: CLD_GSTA2_48hr: CellzDirect (CLD) Gene Expression Assay for alkyl and aryl transferase (GSTA2) at 48 hours (AID 2283708);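 further: active means mRNA induction above DMSO vehicle baseline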
# Procedure, shortened: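 GSTA2 mRNA quantified by qNPA chemiluminescence in human primary hepatocyte lysates after 48 h of daily fresh chemical dosing. Increases fitted against 0.2% DMSO vehicle baseline; cytotoxicity from morphology annotated yes/no.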
# [7] = read-out: glucuronosyltransferase (UGT1A1), UGT1A1 (gene 54658); test: CLD_UGT1A1_48hr: CellzDirect (CLD) Gene Expression Assay for glucuronosyltransferase (UGT1A1) at 48 hours (AID 2283709);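 further: actives increase expression relative to DMSO so potency refers to induction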
# Procedure, shortened: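 Quantitative nuclease protection assay (chemiluminescent) for UGT1A1 mRNA at 48 h in human hepatocyte cultures from two donors, redosed daily with fresh solutions. Induction fitted relative to 0.2% DMSO; phase-contrast morphology annotated cytotoxicity.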
# [8] = read-out: xenobiotic metabolism (CYP1A2), CYP1A2 (gene 1544); test: CLD_CYP1A2_48hr: CellzDirect (CLD) Gene Expression Assay for xenobiotic metabolism (CYP1A2) at 48 hours (AID 2283703)
# Procedure, shortened: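 Cytotoxicity was flagged yes/no from morphology, while CYP1A2 transcript induction was detected by qNPA chemiluminescence after a 48-hour exposure. Human primary hepatocyte cultures from separate donors received fresh dosing solutions daily over two days, with 0.2% DMSO as vehicle and baseline.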
# [9] = read-out: Cytochrome P450 2B6 (Homo sapiens) (UniProt P20813); test: CLD_CYP2B6_48hr: CellzDirect (CLD) Gene Expression Assay for xenobiotic metabolism (CYP2B6) at 48 hours (AID 2283699);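 further: actives raise transcript level above DMSO so potency reflects induction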
# Procedure, shortened: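 CYP2B6 transcript induction, read by quantitative nuclease protection (S1 digestion, chemiluminescent detection) 48 h after dosing, is fitted upward against 0.2% DMSO. Cultured human liver primary cells, two donor preparations, received fresh chemical daily over multiple concentrations.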
# [10] = read-out: xenobiotic metabolism (CYP1A1), CYP1A1 (gene 1543); test: CLD_CYP1A1_48hr: CellzDirect (CLD) Gene Expression Assay for xenobiotic metabolism (CYP1A1) at 48 hours (AID 2283705)
# Procedure, shortened: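 CYP1A1 transcript measured by quantitative nuclease protection (chemiluminescent) 48 h after two daily treatments of human hepatocyte cultures, versus 0.2% DMSO. Morphology-based cytotoxicity flags accompany data; two donor preparations used.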
# Sequence of Cytochrome P450 2C19 (Homo sapiens) (P33261 whole entry, looked up): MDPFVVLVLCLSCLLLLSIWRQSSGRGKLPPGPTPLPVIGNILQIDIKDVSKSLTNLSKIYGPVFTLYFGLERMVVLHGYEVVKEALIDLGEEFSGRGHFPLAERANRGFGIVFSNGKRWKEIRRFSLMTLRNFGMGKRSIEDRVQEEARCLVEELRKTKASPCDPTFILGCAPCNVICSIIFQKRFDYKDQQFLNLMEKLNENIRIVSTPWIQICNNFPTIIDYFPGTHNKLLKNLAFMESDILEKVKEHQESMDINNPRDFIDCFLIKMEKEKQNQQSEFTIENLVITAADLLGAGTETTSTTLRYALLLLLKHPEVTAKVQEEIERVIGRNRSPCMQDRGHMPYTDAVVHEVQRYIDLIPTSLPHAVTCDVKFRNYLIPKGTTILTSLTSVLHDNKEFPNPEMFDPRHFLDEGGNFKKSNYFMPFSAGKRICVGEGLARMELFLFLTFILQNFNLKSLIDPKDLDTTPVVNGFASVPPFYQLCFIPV
# Sequence of Broad substrate specificity ATP-binding cassette transporter ABCG2 (Homo sapiens) (Q9UNQ0 whole entry, looked up): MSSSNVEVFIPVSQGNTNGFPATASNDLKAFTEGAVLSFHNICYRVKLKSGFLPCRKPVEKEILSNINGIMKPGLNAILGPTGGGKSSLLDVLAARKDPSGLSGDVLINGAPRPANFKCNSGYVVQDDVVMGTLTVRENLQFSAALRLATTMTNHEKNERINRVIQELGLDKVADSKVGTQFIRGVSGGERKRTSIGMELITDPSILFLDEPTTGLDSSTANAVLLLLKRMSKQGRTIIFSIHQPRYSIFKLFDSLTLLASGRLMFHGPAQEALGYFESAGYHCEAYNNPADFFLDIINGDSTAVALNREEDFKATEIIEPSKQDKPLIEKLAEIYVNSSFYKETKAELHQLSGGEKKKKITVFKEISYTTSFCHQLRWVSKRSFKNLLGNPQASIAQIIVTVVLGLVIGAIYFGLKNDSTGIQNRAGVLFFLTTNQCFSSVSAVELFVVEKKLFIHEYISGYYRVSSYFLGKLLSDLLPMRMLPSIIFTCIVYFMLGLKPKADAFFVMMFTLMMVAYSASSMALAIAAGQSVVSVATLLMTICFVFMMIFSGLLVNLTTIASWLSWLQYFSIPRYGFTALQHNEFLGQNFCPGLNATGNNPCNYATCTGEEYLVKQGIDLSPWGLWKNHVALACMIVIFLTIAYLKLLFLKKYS
smiles,measurement,setting,value
O=C(O)COc1ccc(Cl)cc1Cl,outcome,[1],inactive
same,outcome,[2],inactive
same,outcome,[3],inactive
same,outcome,[4],inactive
COC(=O)c1ccccc1CS(=O)(=O)NC(=O)Nc1nc(OC)cc(OC)n1,outcome,[1],inactive
same,outcome,[5],inactive
same,outcome,[3],inactive
same,outcome,[4],inactive
same,outcome,[6],inactive
CC(C)OC(=O)Nc1cccc(Cl)c1,outcome,[1],inactive
same,outcome,[5],inactive
same,outcome,[2],inactive
same,outcome,[4],inactive
same,outcome,[6],inactive
CC[C@H](C)[C@H]1O[C@]2(C=C[C@@H]1C)C[C@@H]1C[C@@H](C/C=C(\C)[C@@H](O[C@H]3C[C@H](OC)[C@@H](O[C@H]4C[C@H](OC)[C@@H](O)[C@H](C)O4)[C@H](C)O3)[C@@H](C)/C=C/C=C3\CO[C@@H]4[C@H](O)C(C)=C[C@@H](C(=O)O1)[C@]34O)O2 (tested in a mixture with another compound),outcome,[1],inactive
same,outcome,[2],inactive
same,AC50,[3],3.14 µM (active)
same,outcome,[6],inactive
CNC(=O)Oc1ccccc1OC(C)C,outcome,[1],inactive
same,outcome,[5],inactive
same,outcome,[2],inactive
same,outcome,[7],inactive
C#CCN1C(=O)COc2cc(F)c(N3C(=O)C4=C(CCCC4)C3=O)cc21,outcome,[1],inactive
same,outcome,[5],inactive
same,outcome,[3],inactive
same,outcome,[6],inactive
CNC(=O)/C=C(\C)OP(=O)(OC)OC,outcome,[1],inactive
same,outcome,[2],inactive
same,outcome,[3],inactive
same,outcome,[4],inactive
same,outcome,[6],inactive
O=S1OCC2C(CO1)C1(Cl)C(Cl)=C(Cl)C2(Cl)C1(Cl)Cl (configuration not stated),outcome,[1],inactive
same,outcome,[3],inactive
N#Cc1c(Cl)c(Cl)c(Cl)c(C#N)c1Cl,outcome,[1],inactive
same,outcome,[2],inactive
same,outcome,[3],inactive
same,outcome,[6],inactive
OCCOc1ccccc1,outcome,[1],inactive
same,outcome,[2],inactive
same,outcome,[6],inactive
Cc1cc(C)nc(NC(=O)NS(=O)(=O)c2ccccc2C(=O)OC2COC2)n1,outcome,[1],inactive
same,outcome,[5],inactive
same,outcome,[2],inactive
same,outcome,[8],inactive
same,outcome,[3],inactive
CNC(=O)CSP(=S)(OC)OC,outcome,[1],inactive
same,outcome,[2],inactive
same,outcome,[3],inactive
same,outcome,[7],inactive
Oc1ccc(Cl)cc1Cc1ccccc1,outcome,[1],inactive
same,outcome,[3],inactive
same,outcome,[4],inactive
same,outcome,[6],inactive
CC1(C)C(C=C(Cl)Cl)C1C(=O)OC(C#N)c1ccc(F)c(Oc2ccccc2)c1 (configuration not stated),outcome,[1],inactive
same,outcome,[5],inactive
same,outcome,[6],inactive
O=C1c2ccccc2C(=O)N1SC(Cl)(Cl)Cl,outcome,[1],inactive
same,outcome,[2],inactive
same,outcome,[3],inactive
same,outcome,[4],inactive
same,outcome,[6],inactive
same,outcome,[7],inactive
N#CN,outcome,[1],inactive
same,outcome,[5],inactive
same,outcome,[2],inactive
same,outcome,[3],inactive
same,outcome,[6],inactive
Cc1[nH]c(=O)n(C(C)(C)C)c(=O)c1Cl,outcome,[1],inactive
same,outcome,[5],inactive
same,outcome,[2],inactive
same,outcome,[6],inactive
CC(C)(C)C(O)C(Oc1ccc(Cl)cc1)n1cncn1 (configuration not stated),AC50,[9],3.18 µM (active)
same,outcome,[1],inactive
same,outcome,[5],inactive
same,outcome,[3],inactive
same,outcome,[6],inactive
COC(=O)c1ccccc1S(=O)(=O)NC(=O)Nc1nc(C)nc(OC)n1,outcome,[1],inactive
same,outcome,[2],inactive
same,outcome,[3],inactive
same,outcome,[6],inactive
O=C(O)C(F)(F)C(F)(F)C(F)(F)C(F)(F)C(F)(F)C(F)(F)C(F)(F)F,outcome,[1],inactive
same,outcome,[2],inactive
same,outcome,[8],inactive
same,outcome,[3],inactive
same,outcome,[4],inactive
same,outcome,[6],inactive
O=C(O)CCCOc1ccc(Cl)cc1Cl,outcome,[1],inactive
same,outcome,[5],inactive
same,outcome,[2],inactive
same,outcome,[3],inactive
C[C@H]1[C@H](c2ccc(Cl)cc2)SC(=O)N1C(=O)NC1CCCCC1,outcome,[1],inactive
same,outcome,[5],inactive
same,AC50,[3],34.8 µM (active)
same,AC50,[6],34.4 µM (active)
COP(=O)(OC)OC=C(Cl)Cl,outcome,[1],inactive
same,outcome,[5],inactive
same,outcome,[2],inactive
same,outcome,[3],inactive
same,outcome,[4],inactive
same,outcome,[6],inactive
Oc1cc(Cl)ccc1Oc1ccc(Cl)cc1Cl,outcome,[1],inactive
same,outcome,[2],inactive
same,outcome,[3],inactive
same,outcome,[4],inactive
same,outcome,[6],inactive
CCN(CC)C(=O)SCc1ccc(Cl)cc1,AC50,[9],20 µM (active)
same,outcome,[1],inactive
same,outcome,[2],inactive
same,outcome,[6],inactive
O=C(NC(=O)c1c(F)cccc1F)Nc1ccc(OC(F)(F)C(F)OC(F)(F)F)c(Cl)c1 (configuration not stated),outcome,[1],inactive
same,outcome,[2],inactive
same,outcome,[3],inactive
same,outcome,[4],inactive
Clc1ccccc1-c1nnc(-c2ccccc2Cl)nn1,outcome,[5],inactive
same,outcome,[3],inactive
same,outcome,[6],inactive
same,outcome,[7],inactive
CCS(=O)(=O)c1cccnc1S(=O)(=O)NC(=O)Nc1nc(OC)cc(OC)n1,outcome,[2],inactive
same,outcome,[3],inactive
same,outcome,[4],inactive
same,outcome,[6],inactive
CCOc1nc(NC)nc(NC(=O)NS(=O)(=O)c2ccccc2C(=O)OC)n1,outcome,[5],inactive
same,outcome,[3],inactive
same,outcome,[4],inactive
same,outcome,[6],inactive
CNC(=O)Oc1cccc(N=CN(C)C)c1,outcome,[2],inactive
same,outcome,[8],inactive
same,outcome,[6],inactive
COC(=O)c1ccccc1S(=O)(=O)NC(=O)N(C)c1nc(C)nc(OC)n1,outcome,[5],inactive
same,outcome,[8],inactive
same,outcome,[6],inactive
same,outcome,[7],inactive
O=[N+]([O-])c1c(Cl)c(Cl)c(Cl)c(Cl)c1Cl,outcome,[5],inactive
same,outcome,[2],inactive
same,outcome,[3],inactive
same,outcome,[4],inactive
same,outcome,[6],inactive
COP(=S)(OC)Oc1ccc([N+](=O)[O-])cc1,outcome,[5],inactive
same,outcome,[3],inactive
same,outcome,[4],inactive
same,AC50,[7],6.74 µM (active)
CCOC1Oc2ccc(OS(C)(=O)=O)cc2C1(C)C (configuration not stated),outcome,[5],inactive
same,outcome,[3],inactive
same,outcome,[6],inactive
CC1(c2ccc(Oc3ccccc3)cc2)OC(=O)N(Nc2ccccc2)C1=O (configuration not stated),outcome,[2],inactive
same,outcome,[3],inactive
same,AC50,[10],3.38 µM (active)
same,outcome,[6],inactive
CCCN(CCOc1c(Cl)cc(Cl)cc1Cl)C(=O)n1ccnc1,AC50,[3],35.4 µM (active)
same,outcome,[6],inactive
CCc1ccc(C(=O)NN(C(=O)c2cc(C)cc(C)c2)C(C)(C)C)cc1,outcome,[5],inactive
same,outcome,[4],inactive
same,AC50,[7],3.53 µM (active)
CCCN(CCC)c1c([N+](=O)[O-])cc(C(F)(F)F)cc1[N+](=O)[O-],outcome,[5],inactive
same,outcome,[6],inactive
CN1CSC(=S)N(C)C1,outcome,[5],inactive
same,outcome,[3],inactive
same,outcome,[10],inactive
same,outcome,[6],inactive
same,outcome,[7],inactive
O=[N+]([O-])/N=C1\NCCN1Cc1ccc(Cl)nc1,outcome,[2],inactive
same,outcome,[6],inactive
ClC1C(Cl)C(Cl)C(Cl)C(Cl)C1Cl (configuration not stated),outcome,[5],inactive
same,outcome,[3],inactive
same,outcome,[6],inactive
CC(C)N(C(=O)COc1nnc(C(F)(F)F)s1)c1ccc(F)cc1,outcome,[2],inactive
same,outcome,[3],inactive
same,outcome,[6],inactive
COP(=S)(OC)Oc1ccc(SC)c(C)c1,AC50,[8],6.69 µM (active)
CCC(C)(C)C(=O)OC1=C(c2ccc(Cl)cc2Cl)C(=O)OC12CCCCC2,outcome,[5],inactive
same,outcome,[3],inactive
same,outcome,[6],inactive
CCOCN(C(=O)CCl)c1c(C)cccc1CC,outcome,[2],inactive
same,outcome,[3],inactive
same,AC50,[6],20 µM (active)
[2H]C1([2H])[n+]2ccccc2-c2cccc[n+]2C1([2H])[2H],outcome,[8],inactive
same,outcome,[3],inactive
same,outcome,[6],inactive
COc1cc(OC)nc(NC(=O)NS(=O)(=O)c2cc(NC=O)ccc2C(=O)N(C)C)n1,outcome,[5],inactive
same,outcome,[3],inactive
same,outcome,[4],inactive
same,outcome,[6],inactive
CCC(C)Nc1c([N+](=O)[O-])cc(C(C)(C)C)cc1[N+](=O)[O-] (configuration not stated),outcome,[1],inactive
same,outcome,[3],inactive
same,AC50,[6],4.11 µM (active)
O=C(Nc1ccccc1)Nc1cnns1,outcome,[1],inactive
same,outcome,[3],inactive
same,outcome,[6],inactive
CCC(C)(NC(=O)c1cc(Cl)c(C)c(Cl)c1)C(=O)CCl (configuration not stated),outcome,[5],inactive
same,outcome,[2],inactive
same,outcome,[6],inactive
O=S(=O)(O)C(F)(F)C(F)(F)C(F)(F)C(F)(F)C(F)(F)C(F)(F)C(F)(F)C(F)(F)F,outcome,[2],inactive
same,outcome,[10],inactive
same,outcome,[4],inactive
CC(C)(C)C(O)/C(=C\c1ccc(Cl)cc1Cl)n1cncn1 (configuration not stated),outcome,[5],inactive
same,AC50,[3],31.5 µM (active)
same,outcome,[6],inactive
